Assay outcomes: PubChem, National Center for Advancing Translational Sciences (NCATS)
Shown are actives, neighbours in structure and some others; about 3.9% of the full set was active somewhere.
HT1080NT lethal – qHTS for induction of synthetic lethality in tumor cells producing 2HG: qHTS for the HT-1080-NT fibrosarcoma cell line; HT-1080-NT fibrosarcoma viability, CellTiter-Glo ATP luminescence, 48 h; Potency, µM (highest dose often 46.1 µM), for the others: top-dose activity, negative = less viability, usual class: cytotoxic; 360,000 compounds, 1.6% hits; AID 686970, 2013;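 further: NT is the 2HG producing partner of a matched IDH1 knockdown line; 0% = DMSO-treated cells and -100% = media-only wells without cells; nearly all actives have a fitted effect of over 55% in size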
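Viability by CellTiter-Glo luminescence after 48 h compound exposure at 37C of HT-1080-NT cells (750/well, RPMI, 5% FBS). % activity scaled between DMSO wells and medium-only wells, then curve-fitted and categorized by curve class.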
ATXN viability – Viability Counterscreen for Primary qHTS for Inhibitors of ATXN expression; S2 cells (HEK-293 line with an ATXN2-luciferase reporter) viability, CellTiter-Fluor protease fluorescence, 24 h; AID 651635, 2014; Potency, µM (titrated, usually from 56.7 µM), actives largely listed as cytotoxic; 400,000 compounds, 0.49% hits; further: nearly all actives have a fitted effect of over 40% in size
HepG2 viability – qHTS for Inhibitors of TGF-b: Cytotox Counterscreen | 410,000 compounds, 0.76% hits | Potency, µM (series often up to 46.1 µM), for the others: at the highest dose activity change, negative = cytotoxicity, usual class: cytotoxic | HepG2 CAGA-GFP viability, ATP luminescence, 18 h | AID 588856, 2011
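CellTiter-Glo luminescence gave cytotoxicity after 18 hours at 37 degrees C. The cells were HepG2 CAGA-GFP in 1% FBS DMEM, stimulated with 500 pg/mL TGF-beta after compound addition. %Activity was normalised to no-cell wells (complete cell-killing) and DMSO (no toxicity), and curves were fitted and classified.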
ATXN2 expr inh – Primary qHTS for Inhibitors of ATXN expression; Potency, µM (titrated, usually from 57 µM), inactives show at the top dose activity change, negative = inhibition, hits mostly inhibitors; AID 1745845, 2022; HEK-293 ATXN2-luciferase reporter, luminescence, 24 h; 360,000 compounds, 0.72% hits; further: on the % scale 0 is the no-effect control and ±100 the full control effect; nearly all actives have a fitted effect of over 55% in size
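qHTS (up to 57 uM final) was run with 24 h compound exposure of reporter cells at 37 °C. Each well was multiplexed: SteadyGlo luminescence measured ATXN2-luciferase expression after a fluorogenic Gly-Phe-AFC viability readout (25 uM final).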
HT1080 IDH1KD tx – qHTS for induction of synthetic lethality in tumor cells producing 2HG: qHTS for the HT-1080-IDH1KD cell line; HT-1080 IDH1 knockdown viability, ATP luminescence, 48 h; Potency, µM (titrated, usually from 46.1 µM), without a hit: at the highest dose activity, negative = toxicity, actives largely listed as cytotoxic; 360,000 compounds, 2% hits; AID 686971, 2013;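 further: 0% = DMSO wells and -100% = cell-free medium wells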
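CellTiter-Glo luminescence after 48 h compound exposure at 37 degrees C of IDH1-knockdown HT-1080 cells in 5% FBS RPMI. %Activity scaled between DMSO wells and cell-free media wells, with curves fitted and assigned curve classes.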
TGFb SMAD3 inh – qHTS for Inhibitors of TGF-b; 410,000 compounds, 1.2% hits; HepG2 CAGA-GFP TGF-b/SMAD3 reporter, GFP fluorescence, 18 h; TGF-beta stimulated, 500 pg/mL final; Potency, µM (top dose mostly 46.1 µM), for inactives: at the top dose activity, negative = inhibition, hits mostly inhibitors; further: on the % scale 0 is the no-effect control and ±100 the full control effect; nearly all actives have a fitted effect of over 65% in size
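HEPG2 CAGA-GFP, 1000 cells/well; 2 h settle, 37 C; cpd via pin tool; TGF-b 500 pg/mL final; 18 h, 37 C; GFP imaging ex488/em500-530; %Activity normalised to -TGF-b and +DMSO controls; CRC fit, curve class.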
An asterisk follows results filed as active; i = inactive; u = inconclusive; x = not tested or not shown; [ ] = dose if it differs, or a comment. The call rests on the fitted dose curve; in most records, active means well fitted curve in the direction sought with a large enough effect; inconclusive means small, poorly fitted or top-dose-only effect, or another doubt; inactive means no such curve, though single readings can be large; an effect the other way counts as inactive or inconclusive. Potency means the concentration at half of the fitted maximal effect.

SMILES | HT1080NT lethal | ATXN viability | HepG2 viability | ATXN2 expr inh | HT1080 IDH1KD tx | TGFb SMAD3 inh
COc1ccccc1Cc1nc2ccccc2nc1SCC(=O)N1CCN(c2ccccc2)CC1 | x | x | 7.2% | x | x | 25.1%
COc1ccc(Nc2oc(COc3ccccc3F)nc2C#N)cc1 | -9.4% | 35.5µM* | -26.9% | u | -0.3% | -2.3%
COc1cc(-c2nnc(SCCOc3ccc(Cl)cc3C)o2)cc(OC)c1OC | x | i | 11.2µM* | -3.7% | x | 0.0%
CCS(=O)(=O)c1ncc(Cl)c(C(=O)NCc2ccc(OC)cc2)n1 | x | x | 5.62µM* | x | x | 3.16µM*
CCOc1ccc(-n2c(SCC(=O)Nc3cc(C)ccc3C)nc3c([nH]c4ccccc43)c2=O)cc1 | x | i | -0.9% | -6.3% | x | 3.8%
COc1ccc2oc(=O)cc(CN3CCN(c4ccccc4F)CC3)c2c1 | x | x | -30.9% | x | x | u
Cc1[nH]c2ccccc2c1/C=C/C(=O)c1ccncc1 | -3.4% | x | -17.7% | -19.5% | -1.3% | 13.2%
C#CCOCCOCCOCCNc1nc(N2CCN(C(=O)CCCCCCCCCCNC(=O)Cn3cc(CCCCCN)nn3)CC2)nc(N2CCN(C(=O)CCCCCCCCCCNC(=O)[C@@H]([C@H](C)O)n3cc(C)nn3)CC2)n1 | -4.9% | x | -17.7% | u | -15.0% | u
Cc1ccccc1CN1C(=O)C(O)(c2c[nH]c3ccccc23)c2cc(Cl)ccc21 (configuration not stated) | x | i | 11.2µM* | -24.0% | x | 15.8µM*
O=C(Cn1ncc(Cl)c(Cl)c1=O)c1ccc(Cl)cc1 | 14.6µM* | u | 17.8µM* | u | u | u
CCN1CCOC(CC(=O)Nc2ccc([N+](=O)[O-])cc2)C1=O (configuration not stated) | 10.6% | i | 20µM* | 22.8% | 12.8% | 0.0%
CCCCCCCCCCCCCCCC[n+]1ccc(/C=C/c2c[nH]c3ccccc23)cc1 | x | x | -95.2% | x | x | 190.0%
CN(CCNC(=O)c1c[nH]c2c1ccc1ccccc12)CCNC(=O)c1c[nH]c2c1ccc1ccccc12 | u | 35.5µM* | -102.8% | u | u | 12.6µM*
Cc1noc(-c2ccccc2OCC(=O)Nc2cccc([N+](=O)[O-])c2)n1 | x | i | 0.7% | 9.6% | x | -8.5%
O=C(CSc1nccn1Cc1ccc(Cl)cc1)Nc1nc2ccccc2s1 | x | u | -62.5% | -18.9% | x | u
CCC(c1nnnn1-c1c(C)cccc1C)N1CCN(c2ccc(C(F)(F)F)cc2[N+](=O)[O-])CC1 (configuration not stated) | 29.1µM* | i | x | 0.0% | -10.1% | x
Nc1cccc(-c2nc3ccc(C(=O)c4ccccc4)cc3[nH]2)c1 | 13µM* | u | -31.1% | x | 10.3µM* | u
CCCOc1ccc(Oc2nc(NCC(C)C)nc(N(C)C)n2)nn1 | x | x | 2.7% | x | x | 0.7%
COc1cccc(CN2CCC3(CCC(CNC(=O)c4ccccc4)O3)CC2)c1 (configuration not stated) | x | i | x | x | x | x
CCc1ccc(NC(=O)Cn2nc(SC)c(S(=O)(=O)c3ccc(OC)cc3)c2N)cc1 | x | i | -8.8% | 2.9% | x | -24.5%
CCSc1nsc(NC(=O)Nc2cccc(OC)c2)n1 | u | i | -30.3% | -27.4% | u | 22.4µM*
CC(C)(C)OC(=O)NCCCCCNC(=O)c1nc[nH]c1C(=O)NCc1ccc(CNC(=O)OC(C)(C)C)cc1 | -24.6% | 15.8µM* | -15.3% | 20µM* | u | u
COc1cccc(Nc2nc(C(N)CC(C)C)cs2)n1 (configuration not stated) | u | u | -102.6% | -1.9% | 16.4µM* | 11.2µM*
CNc1nc(-c2ccc3c(N)n[nH]c3c2)cc(N2C[C@@H](C(=O)NC3CCCCC3)CC[C@@H]2C)n1 | x | x | x | -9.0% | x | x
Cc1[nH]c2ccccc2c1/C=N/Nc1ccc([N+](=O)[O-])cc1 | 9.2µM* | x | -0.6% | 6.9% | u | 21.7%
SMILES | HT1080NT lethal | ATXN viability | HepG2 viability | ATXN2 expr inh | HT1080 IDH1KD tx | TGFb SMAD3 inh
COc1ccc(C2CC(c3c(-c4ccccc4)c4cc(Cl)ccc4[nH]c3=O)=NN2C(=O)CCC(=O)O)cc1 (configuration not stated) | -26.9% | i | 25.6% | -2.7%[11.3 µM] | u | 16.9%
C=C(C)COc1ccc(-c2[nH]ncc2-c2ccc(Br)cc2)c(O)c1 | 14.6µM* | u | -115.2% | u | 23.1µM* | 20µM*
CCc1ccc(CNC(=O)c2ccc(-n3c(C)cc4c3CCC(C)C4)cc2)cc1 (configuration not stated) | x | u | -31.1% | -9.1% | x | 0.7%
CCOC(=O)n1c(=O)n(Cc2ccc(OC)cc2)c2ccccc21 | 14.6µM* | i | -0.9% | -0.9% | u | -31.5%
CCn1ncc(C2=NOC(C(=O)NCC(C)C)C2)c1C (configuration not stated) | 22.1% | u | -4.6% | -30.4% | 10.7% | 17.0%
Cc1ccc(C)c(Nc2nn3c(=O)c4ccc(C(=O)NCCC5=CCCCC5)cc4nc3s2)c1 | x | i | -3.2% | 13.9% | x | u
COC(=O)c1cccc(NC(=O)Nc2ccc(Cl)c(Cl)c2)c1 | u | i | 11.2µM* | u | u | u
O=C(Nc1ccc(Br)c(C(F)(F)F)c1)c1ccccc1 | -0.3% | i | -49.1% | -5.8% | 0.4% | u
O=C(N/N=C/c1cc(O)ccc1Br)c1cccnc1 | u | u | -48.7% | 2.82µM* | u | -26.8%
CCn1c2ccccc2c2cc(NC(=O)COC(=O)c3cccc(S(=O)(=O)NC)c3)ccc21 | 12.5% | i | -10.2% | 15.8µM* | -0.1% | -6.5%
Cc1ccc(C(C)C)c(OCC(=O)Nc2cccc(-c3nc4ncccc4o3)c2)c1 | x | 20µM* | 6.1% | u | x | 0.8%
Cc1ccc(N=C2NC(=O)/C(=C/c3cccn3C)S2)c(C)c1 | -18.3% | u | -49.1% | -3.8% | -20.3% | -8.2%
C=CCSc1nsc(NC(=O)Nc2ccc(F)cc2)n1 | 16.4µM* | 8.91µM* | -37.9% | u | 2.91µM* | 6.31µM*
CCN(CC)CCNc1cccc2sc3ccccc3c(=O)c12 | -2.8% | i | -26.5% | x | -13.8% | 1.7%
Nc1c(C(=O)O)ccc2c1C(=O)c1ccccc1C2=O | -22.5% | u | -16.9% | 1.4% | -21.4% | -0.5%
CC(=O)O/N=C/c1c(N2CCOCC2)n(C)c2ccccc12 | u | u | -37.9% | u | -28.3% | 0.0%
